Bioassay records: PubChem BioAssay, several laboratories
Calb FLC: C. albicans growth inhibition with fluconazole, primary screen, CaCi-2 strain, Alamar Blue fluorescence | C. albicans CaCi-2 (fluconazole-resistant clinical isolate) + fluconazole, 48 h | growth inhibition, % (concentration not given with the values) | 0.57% of 300,000 active;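 active = growth inhibition above about 58% in most replicates, limit read from the data, passing the limit was not always enough; inconclusive = exactly half the replicates above a set limit; inactive = most replicates below a set limit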;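 note: all wells also contain fluconazole at 8 µg/ml as a sub-toxic cotreatment; 0% = median of DMSO wells and 100% = median of geldanamycin control wells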
PP5 primary: PP5 phosphatase inhibitors, primary screen, biochemical, fluorescence; Serine/threonine-protein phosphatase 5 (Homo sapiens), P53041; purified PP5c, OMFP substrate fluorescence; inhibition, % at 6.7 µM; 0.18% of 320,000 active; AID 1987, 2009;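 active = inhibition above the campaign's mean inhibition across all tested compounds plus 3 SD, cut at about 9.5% in these data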;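 note: 0% = DMSO only and 100% = 100 µM cantharidin control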
Beta apoptosis: inhibitors of cytokine-induced beta cell apoptosis, primary screen, luminescence; AID 435005, 2010; INS-1E cytokine-induced death, ATP luminescence, 48 h; percent of positive-control rescue, neutral wells zero; protection from apoptosis, % (concentration not given with the values); 0.8% of 300,000 active;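 active = Every replicate reaches about 75%, or at least half do and their mean reaches it too, limit read from the data; inconclusive = At least half of replicates reach the limit but their mean does not; inactive = Under half of replicates reach the limit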;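 note: 0% = cytokine-treated negative control wells and 100% = positive control rescue; higher means more ATP so stronger rescue from cytokine killing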
PP1 inh: PP1-alpha phosphatase inhibitors, primary screen, counter-screen for PP5 inhibitor project, biochemical, fluorescence, OMFP substrate, single point; Serine/threonine-protein phosphatase PP1-alpha catalytic subunit (Homo sapiens), P62136; purified PP1alpha; inhibition, % at 6.7 µM; 0.9% of 320,000 active; AID 2235, 2010;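 active = inhibition above the mean inhibition of all tested compounds plus 3 SD, computed separately for each screening campaign, cut at about 15% in these data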
Target sequence (P62136 whole entry, looked up): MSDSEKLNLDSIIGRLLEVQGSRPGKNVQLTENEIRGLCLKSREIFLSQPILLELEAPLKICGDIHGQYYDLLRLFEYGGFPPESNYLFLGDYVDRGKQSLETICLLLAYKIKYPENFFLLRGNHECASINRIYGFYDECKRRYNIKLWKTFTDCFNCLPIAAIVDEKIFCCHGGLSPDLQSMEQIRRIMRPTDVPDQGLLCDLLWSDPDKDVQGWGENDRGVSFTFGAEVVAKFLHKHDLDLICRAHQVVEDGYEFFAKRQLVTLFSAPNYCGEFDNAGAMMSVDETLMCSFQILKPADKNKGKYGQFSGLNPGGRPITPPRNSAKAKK
CSC inhib: cancer stem cell viability inhibitors, primary screen, luminescence; cancer stem cell-like cells viability; inhibition, % at 7.5 µM; 1.1% of 300,000 active; AID 2717, 2010; in the data active = inhibition above about 75%; inconclusive = no clear call, values can overlap the other calls; tested in HMLE shEcad cells
Mdm2-MdmX inh: inhibitors of human Mdm2-MdmX association, primary screen, cell-based, luminescence, split luciferase, SaOS-2, uHTS. AID 485346, 2010. Protein Mdm4 (Homo sapiens) + E3 ubiquitin-protein ligase Mdm2 (Homo sapiens), …. SaOS-2 split-luciferase Mdm2/MdmX complementation. 3% of 330,000 active. inhibition, % at 8 µM;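 active = inhibition of at least 50% at 8 µM in the primary screen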
Mdm2 MdmX conf: Mdm2-MdmX complex disruptors, retested hits, confirmation, luminescence, single concentration | shares compounds with Mdm2-MdmX inh | Mdm2-MdmX binding, luminescent assay | inhibition, % at 8 µM | 55% of 10,000 active; in the data active = inhibition above about 40%
Full FLuc ctr: full-length luciferase signal inhibition, confirmation, counter-screen for Mdm2/MdmX interaction inhibitor project, cell-based, single concentration, SaOS-2; 77% of 6,200 active; inhibition, % at 8 µM; SaOS-2 full-length luciferase counterscreen, luminescence; AID 504607, 2011; shares compounds with Mdm2-MdmX inh;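 active = mean inhibition at 8 µM reaching about 37%, which flags the compound as non-specific, limit read from the data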;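 note: p53-null SaOS-2 cells with luciferase driven by a doxycycline-inducible promoter; compound on cells about two nights before reading with doxycycline added after day one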
Active calls of the source: *; ? = inconclusive; . = no result shown. Rows were chosen to be rich in hits. Some 4.9% of all compounds tested hit in one or more screens of this group.

SMILES	Calb FLC	PP5 primary	Beta apoptosis	PP1 inh	CSC inhib	Mdm2-MdmX inh	Mdm2 MdmX conf	Full FLuc ctr
N#C/C(=C\C=C\c1ccccc1[N+](=O)[O-])c1nc(-c2ccc3c(c2)OCO3)cs1	-11	2	-1	-2	-1	63*	7	.
Cc1ccc(C(=O)Nc2cccc(NC(=O)c3ccc(C)c([N+](=O)[O-])c3)n2)cc1[N+](=O)[O-]	-1	3	22	-3	1	33	.	.
COC(=O)N1C(=O)[C@](c2ccccc2)(C2CCCCC2)N1C(=O)OC	-7	3	1	8	16	46	.	.
OC(c1cc(-c2ccc(C(F)(F)F)cc2)nc(C(F)(F)F)c1)C1CCCCN1 (stereo not drawn)	14	1	108*	5	104*	96*	98*	52*
N=c1c2ccccc2nc2n1CCCCCCCCCCC2	55	-1	97*	1	36	59*	24	.
CC(C)NC(=S)N1CCN(c2ncccn2)CC1	0	2	-4	0	-12	-20	.	.
Nc1cccc2nc3ccccc3cc12	.	4	.	-1	.	58*	78*	32
O=C(N/N=C/C=C/c1ccccc1)c1n[nH]c2c1CCC2	-2	2	12	0	77*	63*	56*	95*
CCOC(=O)c1c(NC(=O)c2ccco2)sc2c1CCCC2	5	1	1	3	7	10	.	.
O=C(NNC(=O)c1cc(Br)ccc1O)c1csc(N2CCOCC2)n1	.	3	10	-6	.	64*	44*	59*
Cc1ccc(CNC(=O)CCc2nnc3ccc(N4CCC5(CC4)OCCO5)nn23)cc1	13	3	-2	-1	11	13	.	.
COC(=O)c1c(-c2ccc(OC)cc2)sc2ccc(N3CCOCC3)cc12	.	.	8	.	43	57*	-13	.
COc1ccc(C(=O)NC(=S)NCc2ccco2)cc1	1	0	1	-1	-15	13	.	.
COc1ccccc1N1CCN(C2CCN(C3CCC(c4ccccc4)CC3)CC2)CC1 (stereo not drawn)	-5	1	-10	2	46	60*	29	.
CCn1nc(C)cc1-c1nnc(Sc2ncc([N+](=O)[O-])s2)n1C	0	-4	.	3	.	96*	97*	51*
CC(=O)NC(c1cc(Cl)c2ccccc2c1O)C(C)C (stereo not drawn)	.	1	2	-3	24	7	.	.
C/C(=N\NC(=O)c1ccccc1)C1C2C=CC(C2)C1(C)C (stereo not drawn)	-9	1	.	-1	6	0	.	.
CCCNC(=O)C(Cc1ccc(Cl)cc1)NC(=O)c1ccc(-c2ccccc2)cc1 (stereo not drawn)	.	-3	24	-1	5	59*	17	.
COc1cc([N+](=O)[O-])ccc1NC(=O)COC(=O)c1c[nH]c(=O)[nH]c1=O	.	.	-2	.	-15	-4	.	.
Cc1cc(N2CCC(C)CC2)n2ncc(-c3ccccc3)c2n1	9	3	5	-1	-12	3	.	.
O=C(Cc1cccs1)NCCSc1c(-c2ccc(Cl)cc2)[nH]c2ccccc12	-6	1	37	4	71	77*	25	.
CCCNC(=O)C(=O)Nc1ccc2c(c1)N(S(=O)(=O)c1cccs1)CCC2	7	1	8	13	.	50*	69*	60*
CCOc1ncccc1C(=O)Nc1cccc(S(=O)(=O)N2CCOCC2)c1	.	.	-3	.	-33	-7	.	.
O=C(COc1ccc(S(=O)(=O)N2CCCC2)cc1)N1CCCC1	-14	-7	-8	4	-2	13	.	.
COc1cc(C(=O)NCc2nnc(SCC(=O)NCc3ccco3)o2)cc(OC)c1OC	?	2	0	-2	-8	13	.	.
SMILES	Calb FLC	PP5 primary	Beta apoptosis	PP1 inh	CSC inhib	Mdm2-MdmX inh	Mdm2 MdmX conf	Full FLuc ctr
COc1ccc(N=c2oc3c(OC)cccc3cc2C(=O)NCc2ccco2)c(OC)c1	12	0	29	0	29	68*	-10	.
Cc1ccc(C(=O)Nc2ccnc(-c3cccnc3)n2)cc1	57	2	-7	-4	3	28	.	.
COc1ccc(/C=N/Nc2nnc(-c3ncc[nH]3)c3ccccc23)cc1	-8	3	5	-3	18	52*	-4	.
Cc1nn(Cc2ccccc2Cl)c(C)c1C(=O)Nc1nnc(C2CC2)s1	-4	0	.	-1	53	79*	7	.
CC(=O)c1cc(-c2ccccc2)n(CCC(=O)NC(C)(C)C)c1C	-5	0	2	-4	-14	21	.	.
Cn1c(=O)c2c(SCc3ccccn3)nc(CC(C)(C)C)nc2n(C)c1=O	4	2	18	3	-2	17	.	.
Cc1c(OCC(=O)NCCCN2CCOCC2)ccc2c1oc(=O)c1ccccc12	4	-2	.	-5	5	10	.	.
CCN1CSC(=S)N(Cc2ccc(OC)cc2)C1	1	1	-6	0	47	69*	32	.
CC(=O)N(C)c1ccc(NC(=O)CCN2C(=O)c3ccccc3C2=O)cc1	-4	0	2	-3	-13	2	.	.
CNC(=O)c1c(NC(=O)c2cc(-c3cc(C)c(C)cc3O)n[nH]2)sc2c1CCCC2	2	0	9	-2	15	50*	-3	.
COc1ccc(C2=Nn3c(nnc3-c3ccccc3Cl)SC2)cc1OC1CCOC1 (stereo not drawn)	.	.	6	.	25	63*	40	63*
COc1ccc(N2CC(O)=C(c3nc(-c4ccccc4)cs3)C2=N)cc1	6	-2	-7	-1	-25	2	.	.
C#CCOCCOCCOCCNc1nc(N2CCN(C(=O)CCCCCCCCCCNC(=O)[C@@H](CCC(=O)O)n3cc(CCCCCN)nn3)CC2)nc(N2CCN(C(=O)CCCCCCCCCCNC(=O)[C@H]([C@@H](C)CC)n3cc(CCCCCN)nn3)CC2)n1	.	1	1	13	15	-12	.	.
